In all, about 39,000 compounds went through this assay and about 3,300 (8.5%) were called active. The entries come from a sample that favours actives as a whole.

The assay relates to HepG2. Kind of assay: cytotoxicity call (relative viability < 0.9). The conditions noted are these: 10 µM.
For the compound `C=C(C)[C@@H]1CC[C@]2(COC(C)=O)CC[C@]3(C)[C@H](CC[C@@H]4[C@@]5(C)CC[C@H](OC(C)=O)C(C)(C)[C@@H]5CC[C@]43C)[C@@H]12`, the cytotoxicity call is “inactive”.
Consider `CC(=O)Oc1ccc(-c2cc(=O)c3c(OC(C)=O)cc(OC(C)=O)cc3o2)cc1`, for which the cytotoxicity call was “inactive”.
In the case of `CC(=O)N(C)CCc1ccc(C)[n+]([O-])c1`, the cytotoxicity call is “inactive”.
With `CCCOc1c(-c2ccc3ccccc3n2)cnc2ccccc12`, the cytotoxicity call is “active”.
As for `COCC(=O)N(C)C[C@H]1Oc2cc(-c3ccc(C#N)cc3)ccc2S(=O)(=O)N([C@@H](C)CO)C[C@H]1C`, the cytotoxicity call was “inactive”.
To `CN1CCN(C(=O)C[C@H]2CC[C@@H]3[C@H](COC[C@@H](O)CN3Cc3ccc4c(c3)OCO4)O2)CC1` belongs “inactive”; to `COc1nc(N)nc2c1ncn2[C@@H]1O[C@H](CO)[C@@H](O)[C@@H]1O`, “inactive”.
To `COc1ccc(-c2coc3cc(O)ccc3c2=O)c(O)c1O` belongs “inactive”.
To `Cc1ccc(S(=O)(=O)Nc2ccc3c(c2)C(=O)N([C@H](C)CO)C[C@@H](C)[C@H](CN(C)Cc2ccc(Cl)c(Cl)c2)O3)cc1` belongs “inactive”; to `C[C@H]1CN([C@@H](C)CO)C(=O)c2cccc(NC(=O)c3nc4ccccc4s3)c2O[C@@H]1CN(C)C(=O)Nc1ccc(C(F)(F)F)cc1`, “inactive”.
As to `C[C@@H]1CN([C@@H](C)CO)C(=O)c2cc(NS(=O)(=O)c3ccc(Cl)cc3)ccc2O[C@@H](C)CCCCO[C@@H]1CN(C)Cc1ccc(C(F)(F)F)cc1`, the cytotoxicity call was “inactive”.
The result for `COC(=O)[C@H]1C2C(=O)N(C3CC3)C[C@]23C=C[C@H]1O3` (stereo not given in full) reads “inactive”; that for `COc1ccc(S(=O)(=O)Nc2ccc3c(c2)C(=O)N([C@@H](C)CO)C[C@@H](C)[C@H](CN(C)C(=O)C2CCCCC2)OCCCC[C@H](C)O3)cc1`, “inactive”; that for `C[C@@H]1CN([C@H](C)CO)C(=O)c2cc(NC(=O)Nc3ccc(F)cc3)ccc2O[C@@H](C)CCCCO[C@H]1CN(C)C(=O)Nc1ccc(C(F)(F)F)cc1`, “active”.
The result for `O=C(N[C@H]1CC=CC[C@H](CC(=O)N(CCO)Cc2ccccc2)C(=O)N[C@@H](Cc2ccccc2)COC1=O)OCC1c2ccccc2-c2ccccc21` reads “active”; that for `CC(C)N1C[C@@H](C)[C@H](CN(C)Cc2ccc(Oc3ccccc3)cc2)Oc2c(C(=O)Nc3ccncc3)cccc2C1=O`, “inactive”; that for `COc1ccc(NC(=O)N[C@H]2CC[C@@H](CCNC(=O)CN3CCOCC3)O[C@@H]2CO)cc1`, “inactive”.
As for `C[C@H](O)C#Cc1ccc2c(c1)O[C@H](CN(C)C(=O)CN(C)C)[C@@H](C)CN([C@H](C)CO)S2(=O)=O`, the cytotoxicity call was “inactive”.
Turning to `C[C@H]1CN([C@@H](C)CO)C(=O)c2c(c3ccccc3n2C)-c2ccccc2CO[C@H]1CN(C)Cc1ccc2c(c1)OCCN2C`, the cytotoxicity call is “inactive”.
The result for `CO[C@@H](CN(C)C(=O)C1CCOCC1)[C@@H](C)CN(C(=O)Nc1ccc(C(F)(F)F)cc1)[C@@H](C)CO` reads “inactive”.
With `Cc1noc(C)c1NC(=O)N(C)C[C@@H]1Oc2c(NC(=O)Nc3cccc4ccccc34)cccc2C(=O)N([C@H](C)CO)C[C@@H]1C`, the cytotoxicity call is “inactive”.
The result for `C[C@@H]1CN([C@@H](C)CO)C(=O)c2cccc(NS(=O)(=O)c3ccc(F)cc3)c2O[C@@H]1CN(C)S(=O)(=O)c1ccc(F)cc1` reads “active”; that for `C[C@@H]1CN([C@@H](C)CO)C(=O)Cc2cc(NC(=O)CCC(F)(F)F)ccc2O[C@@H]1CN(C)S(=O)(=O)c1ccccc1`, “active”.
To `C[C@@H]1CN([C@H](C)CO)C(=O)c2cc(NC(=O)Nc3ccc(F)cc3)ccc2O[C@@H](C)CCCCO[C@H]1CN(C)S(=O)(=O)c1ccc(F)cc1` belongs “active”; to `Cc1ccc(S(=O)(=O)N(C)C[C@@H]2Oc3c(NS(=O)(=O)c4cccs4)cccc3C(=O)N([C@@H](C)CO)C[C@H]2C)cc1`, “inactive”; to `CO[C@@H]1CN(C)C(=O)c2ccc(NS(=O)(=O)CC(F)(F)F)cc2OC[C@@H](C)N(Cc2nccs2)C[C@H]1C`, “inactive”.
As to `C[C@@H]1CN([C@@H](C)CO)S(=O)(=O)c2ccc(Br)cc2O[C@H]1CN(C)Cc1ccccc1F`, the cytotoxicity call is “inactive”.
To `Cc1ccc(S(=O)(=O)N(C)C[C@H]2Oc3ncc(C#CCC(C)C)cc3C(=O)N([C@H](C)CO)C[C@@H]2C)cc1` belongs “inactive”.
Consider `Nc1ncnc2c1ncn2[C@@H]1O[C@H](C[C@@H](N)CC[C@H](N)C(=O)O)[C@@H](O)[C@H]1O`, for which the cytotoxicity call was “inactive”.
To `C[C@@H](Oc1cc(-n2cnc3ccc(CN4CCN(C)CC4)cc32)sc1C(N)=O)c1ccccc1C(F)(F)F` belongs “active”; to `Cc1ccc(S(=O)(=O)N(C)C[C@H]2OCCCC[C@@H](C)Oc3ccc(NC(=O)Nc4ccc5c(c4)OCO5)cc3C(=O)N([C@@H](C)CO)C[C@H]2C)cc1`, “inactive”.
Consider `Cc1csc2sc(C(=O)Oc3ccc(Cl)cc3)c(C)c12`, for which the cytotoxicity call was “inactive”.
To `C[N+](C)(C)CCCCNC(=O)[C@H]1C[C@H]2C(=O)N[C@@H](CCCC[N+](C)(C)C)C(=O)N2[C@H]1c1ccc(O)cc1` belongs “inactive”; to `O=C(C[C@@H]1CC[C@H]2[C@@H](COC[C@@H](O)CN2S(=O)(=O)c2ccc(F)cc2)O1)NCc1ccc(Cl)c(Cl)c1`, “inactive”.
To `CSc1ncc(C(=O)NN)n1C` belongs “inactive”.
For the compound `CCNC(=O)[C@@H]1[C@@H](CO)[C@@H]2Cn3c(ccc(C4=CCCC4)c3=O)[C@H]1N2S(=O)(=O)c1cn(C)cn1`, the cytotoxicity call is “inactive”.
Regarding `CC(C)(C)c1ccc(NC(=O)N[C@H]2CCCc3ccccc32)cc1`, the cytotoxicity call was “active”.
To `COc1ccc(S(=O)(=O)Nc2ccc3c(c2)C(=O)N([C@H](C)CO)C[C@H](C)[C@@H](CN(C)Cc2ccc(C(F)(F)F)cc2)OCCCC[C@H](C)O3)cc1` belongs “inactive”; to `C[C@@H]1CN([C@H](C)CO)C(=O)c2c(c3ccccc3n2C)-c2ccccc2CO[C@@H]1CN(C)Cc1ccc(Oc2ccccc2)cc1`, “inactive”.
For `C[C@H](CO)N1C[C@H](C)[C@@H](CN(C)C(=O)Nc2ccccc2)OCCCC[C@H](C)Oc2ccc(NC(=O)C3CCCCC3)cc2C1=O`, the cytotoxicity call is “inactive”.
To `Cc1noc(C)c1S(=O)(=O)N(C)C[C@@H]1OCCCC[C@H](C)Oc2ccc(NS(=O)(=O)c3cn(C)cn3)cc2C(=O)N([C@H](C)CO)C[C@@H]1C` belongs “inactive”; to `C[C@@H]1CN([C@@H](C)CO)C(=O)c2cccc(NC(=O)CCCCCC(=O)Nc3ccccc3N)c2O[C@@H]1CN(C)S(=O)(=O)c1cn(C)cn1`, “inactive”; to `C[C@@H]1CN([C@H](C)CO)C(=O)c2cc(NC(=O)Cc3cn(C)c4ccccc34)ccc2O[C@H]1CN(C)Cc1ccc(Cl)c(Cl)c1`, “inactive”.
The result for `CCOC(=O)CCCCCC(=O)Nc1ccc2c(c1)C(=O)N([C@@H](C)CO)C[C@H](C)[C@H](CN(C)S(C)(=O)=O)O2` reads “inactive”; that for `C[C@@H]1CN([C@H](C)CO)C(=O)Cc2cc(NC(=O)Nc3ccc(C(F)(F)F)cc3)ccc2O[C@H]1CN(C)CC1CCCCC1`, “active”.
The result for `Cc1noc(C)c1S(=O)(=O)Nc1ccc2c(c1)C(=O)N([C@H](C)CO)C[C@@H](C)[C@H](CN(C)CC1CC1)O2` reads “inactive”.
As for `C[C@@H]1CN([C@@H](C)CO)C(=O)Cc2cc(NC(=O)C3CCCCC3)ccc2O[C@H]1CN(C)Cc1ccc(-c2ccccc2)cc1`, the cytotoxicity call is “inactive”.
Turning to `C[C@@H]1CN([C@H](C)CO)C(=O)c2cc(NS(=O)(=O)c3cccs3)ccc2O[C@@H](C)CCCCO[C@@H]1CN(C)Cc1ccc(C(=O)O)cc1`, the cytotoxicity call is “inactive”.
To `C[C@H]1CN([C@@H](C)CO)S(=O)(=O)c2ccc(C#CCC3CCCC3)cc2O[C@@H]1CN(C)C(=O)CN(C)C` belongs “inactive”; to `O=c1c(O)c(-c2ccc(O)c(O)c2)oc2cc(O)cc(O)c12`, “inactive”.

(Values after the antibiotic and cytotoxicity screens of Wong et al. (2023).)
